Screening results: PubChem, The Scripps Research Institute Molecular Screening Center
TEAD-YAP block: TEAD-YAP interaction inhibition, primary screen, TEAD-YAP interaction inhibitor project, luminescence, HEK-TIYL cells; TEAD-Gal4/YAP UAS-luciferase luminescence; inhibition, % at 9.12 µM; hit rate 1.4% among 640,000; AID 1259422, 2018; in the data active = inhibition above about 32%;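 also: 0% = median of test compound wells and 100% = reference inhibitor wells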
FBW7 activator: FBW7 E3 ligase activators, primary screen, biochemical, AlphaScreen, human; AlphaScreen FBW7–phospho-cyclin E peptide binding, activator screen; normalized activity (activation), % at 26.1 µM; hit rate 0.13% among 650,000; AID 1259310, 2017; in the data active = normalized activity above about 1.9%;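 also: purified mutant Fbw7 with reduced substrate affinity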
GPR151 ag: activators of human GPR151, primary screen, cell-based, PathHunter beta-arrestin, luminescence. G-protein coupled receptor 151 (Homo sapiens), Q8TDV0. AID 1508602, 2020. activation, % at 11.2 µM. PathHunter beta-arrestin GPR151 cells. hit rate 1% among 650,000; in the data active = activation above about 4.9%;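 also: 0% = median of compound wells and 100% = cells with positive control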
Target sequence (Q8TDV0 whole entry, looked up): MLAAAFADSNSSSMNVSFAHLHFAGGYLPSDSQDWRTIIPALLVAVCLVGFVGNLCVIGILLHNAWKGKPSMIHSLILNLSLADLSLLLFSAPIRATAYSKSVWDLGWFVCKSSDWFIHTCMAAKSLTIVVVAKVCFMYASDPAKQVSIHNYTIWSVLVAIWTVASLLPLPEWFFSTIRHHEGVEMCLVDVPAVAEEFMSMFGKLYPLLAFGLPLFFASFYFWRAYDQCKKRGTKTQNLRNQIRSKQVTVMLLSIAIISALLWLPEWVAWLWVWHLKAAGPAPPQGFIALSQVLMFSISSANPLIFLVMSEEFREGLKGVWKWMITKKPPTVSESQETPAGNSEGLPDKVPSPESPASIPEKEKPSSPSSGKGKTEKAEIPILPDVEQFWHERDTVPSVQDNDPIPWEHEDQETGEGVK
MITF inh: MITF inhibitors, primary screen, biochemical, AlphaScreen, human; hit rate 0.91% among 650,000; AID 1259374, 2018; Microphthalmia-associated transcription factor (Homo sapiens), O75030; inhibition, % at 2.6 µM; AlphaScreen MITF homodimerization, bead proximity signal; in the data active = inhibition above about 50%;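 also: 0% = vehicle wells with protein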
Starred values were filed as active, the others as inactive. Sampled rows, rich in hits. Any-hit rate of the full collection: about 3.5%.

SMILES	TEAD-YAP block	FBW7 activator	GPR151 ag	MITF inh
O=C(C1CC1)N1CCc2cc(Br)cc(S(=O)(=O)Nc3ccccc3F)c21	44.6*	-0.3	-0.7	-7.2
O=C(CN1CCC2(CC1)NC(=O)c1ccccc1O2)Nc1ccccc1F	5.3	0.0	0.5	10.5
COc1cc(C(=O)c2cc(Cl)ccc2N)cc(OC)c1OC	51.9*	-0.3	0.3	11.8
O=C1/C(=C\c2ccco2)CCC/C1=C\c1ccco1	0.2	-0.1	-0.5	83.0*
COc1cccc(CN2CCN(S(=O)(=O)c3ccc(C)cc3)CC2)c1	0.2	-0.1	-1.0	13.4
CCCOc1ccc(C2C(C(=O)OC)=CN(CCOC)C=C2C(=O)OC)cc1	-7.7	2.1*	2.8	-10.7
COC(=O)c1cccc(NS(=O)(=O)c2ccc(C)cc2)c1	53.4*	0.1	0.3	5.5
Clc1cc(Cl)c2c(c1)C=C1CCCCCC1(N1CCOCC1)O2 (centres undefined)	-3.9	0.0	0.3	6.5
COc1ccc(NC(=S)Nc2ccc(S(N)(=O)=O)cc2)c(OC)c1	-4.1	0.1	-0.4	3.1
CCN1CCN(c2ncn(-c3ccc(Nc4nccc(-c5cccc(N6CCOCC6)c5)n4)cc3)n2)CC1	55.0*	-0.1	-0.3	7.2
Cc1ccc2sc(-c3ccc(NC(=O)/C=C/C(=O)O)cc3)nc2c1	92.3*	0.7	-3.6	10.0
COc1ccccc1-c1ccc(/C=C/C(=O)c2ccco2)o1	-48.7	0.6	-1.1	11.2
N#C/C(=C/c1ccc(O)cc1)c1ccc(C#N)cc1	44.8*	-0.2	-2.6	-7.3
CC(CCCC(C)(C)O)NC(=O)c1cc(COc2ccc3ncccc3c2)on1 (centres undefined)	33.3*	-0.1	4.5	10.9
N#Cc1cc2cc3c(cc2nc1SCC(=O)NCCc1ccccc1)OCCO3	34.4*	0.1	1.1	17.6
CC1=C(C(=O)N2CCCC2)C2(CCCCCC2)OC1=O	-5.9	0.1	-0.7	-10.3
CCCC(=O)Nc1ccccc1NC(=O)COc1cc(C)cc(C)c1	-3.1	0.4	3.6	20.5
COC(=O)c1ccc(Nc2cc(C)nc3c(C)cc(C)cc23)cc1	48.6*	0.0	0.3	-7.0
O=C(NCCc1nnc2n1CCN(Cc1cccc3ccccc13)CC2)C1CCCO1 (centres undefined)	-4.8	-0.1	1.7	-18.1
O=C(CN1C(=O)C2C3C=CC(C3)C2C1=O)Nc1c2ccccc2nc2ccccc12 (centres undefined)	71.9*	0.0	-0.4	4.3
CCc1nnc2n1N=C(c1ccc3c(c1)OCCO3)CS2	51.0*	0.1	0.3	11.8
O=C(O)c1ccccc1Nc1cccc(OCc2ccc3ccccc3n2)c1	45.7*	-0.1	0.2	11.6
O=C(CN1CCC(NC(=O)Nc2cccc(F)c2)CC1)NCc1ccc2c(c1)OCO2	3.2	0.0	-0.2	10.9
CCNc1cc(=O)c2s[nH]c(=O)c2[nH]1	2.2	-0.5	-0.4	-7.3
COc1ccc(C=O)cc1OS(=O)(=O)c1ccc(Cl)cc1	24.8	0.1	-0.7	4.5
SMILES	TEAD-YAP block	FBW7 activator	GPR151 ag	MITF inh
Cc1ccc(C(NC(=O)C2CCCCC2)c2ccc3cccnc3c2O)cc1 (centres undefined)	33.9*	-0.5	1.6	30.5
COc1ccc2cc3c(N)nn(C(=O)c4cccnc4)c3nc2c1	32.3*	-0.1	-0.3	-11.5
COc1ccc(COC(=O)C2=C(C)NC3=C(C(=O)CC(C)(C)C3)C2c2ccccc2)cc1 (centres undefined)	6.9	2.6*	0.2	14.4
CC(C)(C)c1ccc(C(=O)N2CCCCCC2=O)cc1	55.2*	-0.1	-0.7	-6.8
CC1(C)[C@H]2CC=C(CN3CCOc4ccc(CN5CCC(O)CC5)cc4C3)[C@@H]1C2	0.2	0.0	1.3	-7.5
COC(=O)c1sccc1NC(=S)Nc1ccc(F)cc1	-3.7	0.0	0.4	-4.5
CCN(C(=O)CCn1c(=O)oc2ccccc21)c1ccccc1	-14.0	1.2	-0.6	17.6
CC(C)n1cnc2c(NC3CC3)nc(-c3ccc(C(N)=O)cc3)nc21	39.9*	0.8	-1.0	13.1
Cc1cc(C)c(OCCCCN2CCNCC2)c(C)c1	-3.5	0.0	-0.2	0.2
CC1CCN(C(=O)Oc2ccccc2)CC1	0.5	0.0	1.4	2.2
Cc1csc2nc(-c3ccc(NS(=O)(=O)N(C)C)cc3)cn12	1.8	0.3	0.2	13.4
CC(C)C(=O)N1CCN(c2ccc(NC(=O)c3ncn[nH]3)cc2)CC1	-1.9	-0.6	-4.4	3.5
CN(C)c1ccc(C2N(O)C3CCCCC3N2O)cc1 (centres undefined)	33.6*	-0.2	-0.6	-1.8
COc1cccc(CNCc2ccc(C#N)cc2)c1	5.4	0.6	0.0	31.4
